Data as given in the supplement of paper PMC13380429.

Experiments:
[1] = tested on: Vero E6 infected with SARS-CoV-2; assay: morphology score (similarity to uninfected cells); higher = more like uninfected cells; conditions: 24 h
[2] = tested on: Vero E6 infected with SARS-CoV-2; assay: SARS-CoV-2 infection rate relative to infected DMSO; higher = more infection, active = 60 or less; conditions: 24 h

Row | SMILES | morphology score [1] | SARS-CoV-2 infection rate [2]
1 | NS(=O)(=O)c1cc2c(cc1Cl)NC(C(Cl)Cl)NS2(=O)=O (configuration not stated) [trichlormethiazide] (10 µM) | 0.0616 | 100% (inactive)
2 | O=c1c(-c2ccc(O)cc2)coc2cc(O)cc(O)c12 [genistein] (10 µM) | -0.211 | 119% (inactive)
3 | CN(C)CC/C=C1/c2ccccc2COc2ccccc21 [doxepin] (10 µM) | 0.0537 | 105% (inactive)
4 | CC[C@H](CO)Nc1nc(Nc2cccc(-c3ccccn3)c2)c2ncn(C(C)C)c2n1 (10 µM) | -0.214 | 116% (inactive)
5 | COc1cc2c(cc1OC)-c1c/c(=N\c3c(C)cc(C)cc3C)n(C)c(=O)n1CC2 [trequinsin] (10 µM) | 0.541 | 87.5% (inactive)
6 | CC(CCc1ccccc1)NCC(O)c1ccc(O)c(C(N)=O)c1 (configuration not stated) [labetalol] (10 µM) | -0.119 | 114% (inactive)
7 | COc1ccc2c(NC(=O)Nc3cccc(C(F)(F)F)n3)ccnc2c1 (10 µM) | -0.049 | 101% (inactive)
8 | CO/N=C(\C(=O)N[C@@H]1C(=O)N2C(C(=O)O)=C(COC(N)=O)CS[C@H]12)c1ccco1 (10 µM) | 0.0841 | 98.5% (inactive)
9 | c1cc(Nc2cc(C3CC3)n[nH]2)nc(Nc2ccc3[nH]cnc3c2)n1 (0.833333 µM) | -0.282 | 110% (inactive)
10 | NS(=O)(=O)c1cc(C2(O)NC(=O)c3ccccc32)ccc1Cl (configuration not stated) [chlorthalidone] (10 µM) | 0.13 | 78.5% (inactive)
11 | O=S(=O)(O)CCSSCCS(=O)(=O)O [dimesna] (10 µM) | 0.144 | 104% (inactive)
